# In article PMC5540273 (PLoS ONE, 2017):
# Read-outs that look alike come from different tables or passages of the source.
# How the values were obtained:
# TAK1 = tested on: T1, TAK1; details: concentration: 1 μM, replicates: in singlicate; n = 1
# T1 construct: gene MAP3K7
# TAOK1 = details: concentration: 1 μM, replicates: in singlicate; n = 1
# TAOK2 = details: concentration: 1 μM, replicates: in singlicate; n = 1
# TAOK3 = details: concentration: 1 μM, replicates: in singlicate; n = 1
# TBK1 = details: concentration: 1 μM, replicates: in singlicate; n = 1
# TEC = details: concentration: 1 μM, replicates: in singlicate; n = 1
# TESK1 = details: concentration: 1 μM, replicates: in singlicate; n = 1
# TGFBR1 = details: n = 1
# TGFBR2 = details: concentration: 1 μM, replicates: in singlicate; n = 1
# TIE1 = details: concentration: 1 μM, replicates: in singlicate; n = 1
# [1] = concentration: 1 μM, replicates: in singlicate
# 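Further: KINOMEscan kinase panel screen.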
Structure (SMILES),%Inh (TAK1),%Inh (TAOK1),%Inh (TAOK2),%Inh (TAOK3),%Inh (TBK1),%Inh (TEC),%Inh (TESK1),%Inh (TGFBR1; [1]),%Inh (TGFBR2),%Inh (TIE1),%Inh (TGFBR1; 1 µM)
Cn1c(=O)c(F)c(Nc2ccc(I)cc2F)c2c(=O)n(OC[C@H](O)CO)cnc21,0%,0%,27%,0%,52%,30%,31%,20%,13%,0%,–
Cc1ccc(Oc2ccc(Nc3ncnc4cc[nH]c34)cc2C)cn1,30%,0%,0%,0%,30%,6%,13%,2%,0%,0%,–
Cc1ccc(-c2ccc3c(ccc4sc5c(c43)NC[C@@H](C)N=C5N(C)C)n2)cn1,7%,0%,0%,0%,0%,9%,0%,0%,13%,0%,–
Cc1cc(Nc2nc(-c3cccc(C)n3)nc3ccccc23)ccn1 [GW872411],0%,0%,29%,0%,0%,1%,0%,–,0%,0%,83%
